The text below walks through data of PubChem BioAssay (NCATS).

Structures are written as SMILES. Several values for one entry are separate records, joined by “and”; a condition that tells them apart may be missing. Identical values can stand only once. Inconclusive results are not listed. Activity calls are given as the source filed them. Unless noted, calls come from the whole dose curve; as a rule, active = well fitted curve in the direction sought with a large enough effect; inconclusive = small, poorly fitted or top-dose-only effect, or another doubt; inactive = no such curve, though single readings can be large; an effect the other way counts as inactive or inconclusive. Residues, ends and D or L forms follow the SMILES beside them. *: point of attachment. Cbz = O=C(OCc1ccccc1)*; CH2Cl = ClC*

Assay [1] addresses Aldehyde dehydrogenase, mitochondrial (Homo sapiens) (UniProt P05091). The experiment in a line: qHTS for Inhibitors of the Aldehyde Dehydrogenase Family (ALDH2) Confirmatory screens (AID 2061303; active = well fitted inhibition curve with a large enough effect; title and protocol of this record describe different tests; note: nearly all actives have a fitted effect of over 45% in size; note: potency is the fitted concentration of half-maximal effect). Background: qHTS replaces the single test concentration by a dilution series.
A short description of assay [2]: qHTS for Inhibitors of the Aldehyde Dehydrogenase Family (ALDH1A2, ALDH1A3, ALDH2, ALDH3A1) (AID 2061307). For Potency: test system not described further here; potency is the fitted concentration of half-maximal effect. Note: nearly all actives have a fitted effect of over 50% in size.
Assay [3] deals with Retinaldehyde dehydrogenase 3 (Homo sapiens) (UniProt P47895). Put plainly: qHTS for Inhibitors of the Aldehyde Dehydrogenase Family (ALDH1A3) Confirmatory screens (AID 2061311). Note: nearly all actives have a fitted effect of over 60% in size. Note: potency is the fitted concentration of half-maximal effect.
For assay [4], the target named is Retinal dehydrogenase 2 (Homo sapiens) (UniProt O94788). Put plainly: qHTS for Inhibitors of the Aldehyde Dehydrogenase Family (ALDH1A2) Confirmation screens (AID 2061314). Note: nearly all actives have a fitted effect of over 65% in size. Note: potency is the fitted concentration of half-maximal effect.
The target of assay [5] is Retinaldehyde dehydrogenase 3 (Homo sapiens) (UniProt P47895). The experiment in a line: qHTS for Inhibitors of the Aldehyde Dehydrogenase Family (ALDH1A3) Primary screen (AID 2061315).
Assay [6] addresses Aldehyde dehydrogenase 1A1 (Homo sapiens) (UniProt P00352). Put plainly: qHTS for Inhibitors of the Aldehyde Dehydrogenase Family (ALDH1A1) Confirmatory screens (AID 2061316). Note: nearly all actives have a fitted effect of over 65% in size. Note: potency is the fitted concentration of half-maximal effect.
Assay [7] in a line: BET inhibitor-based combinations targeting novel dependencies in MECOM-rearranged (r) AML: OCI-AML3 cell line (AID 2202232). Note: potency is the fitted concentration of half-maximal effect; nearly all actives have a fitted effect of over 35% in size. The conditions noted are these: Potency: OCI-AML3 viability. The gist of the method:
(§1)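 A 48 hr incubation preceded viability reading by CellTiter-Glo, with 15 min room-temperature development. Dose series had 11 points; normalization used DMSO and empty wells; AUC was computed and mean-centered per line as Z-AUC.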

A short description of assay [8]: BET inhibitor-based combinations targeting novel dependencies in MECOM-rearranged (r) AML: MV-4-11 cell line (AID 2202233). Note: potency is the fitted concentration of half-maximal effect; nearly all actives have a fitted effect of over 45% in size. Put shortly:
(§2)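 Each compound is tested in an 11-point concentration series against 500 seeded cells/well for 48 hr. The luminescent viability signal is normalized to DMSO and blank wells, then reduced to AUC and a cell-line-centred Z-AUC.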

Assay [9] can be described thus: BET inhibitor-based combinations targeting novel dependencies in MECOM-rearranged (r) AML: UCSD-AML1 cell line (AID 2202235). Note: series mostly up to about 46 µM; nearly all actives have a fitted effect of over 40% in size. The gist of the method: as §2
The nature of assay [10]: BET inhibitor-based combinations targeting novel dependencies in MECOM-rearranged (r) AML: AML-194 cell line (AID 2202237; note: nearly all actives have a fitted effect of over 40% in size). The gist of the method: as §1
The target in assay [11] is Retinaldehyde dehydrogenase 3 (Homo sapiens) (UniProt P47895). The experiment in a line: qHTS for Inhibitors of the Aldehyde Dehydrogenase Family (ALDH1A3) Validation screen (AID 2061312). Note: nearly all actives have a fitted effect of over 45% in size. Note: potency is the fitted concentration of half-maximal effect.
Assay [12] can be described thus: BET inhibitor-based combinations targeting novel dependencies in MECOM-rearranged (r) AML: HNT-34 cell line (AID 2202234). Note: nearly all actives have a fitted effect of over 35% in size. The gist of the method: as §2

Regarding `CC(=O)N1CCN(c2ccc(NCc3ccc(-c4ccc(Br)cc4)o3)cc2)CC1`, the Potency is 0.142 µM (active) in [1]; 2.01 µM (active) in assay [2]; 25.2 µM (active) in assay [3]; 2.52 µM (active) in assay [4]; 5.65 µM (active) in [6]. Besides, the Potency entry in [5] was “inactive”.

In the case of `O=S(=O)(Nc1cc(O)cc2cccnc12)c1ccc(Br)s1`, the Potency entry in [1], in assay [2] and in assay [3] was “inactive” throughout. Also, the Potency in assay [4] is 0.634 µM (active).

Take `CC(=O)Nc1sc2c(c1-c1cccc(F)c1)CCNC2`: the Potency entry in [1], in [2], in assay [3], in assay [5] and in assay [6] was “inactive” throughout. In addition, in assay [4], the Potency was 20.1 µM (active).

With `Cc1cc2c(c(=O)[nH]1)OC(C(O)CC(C)C)O2` (centres undefined), the Potency result in assay [1], in [2] and in [3] was “inactive” in each case.

As for `COc1ccc(-c2ccc(CNc3ccc(N4CCN(C(=O)OC(C)(C)C)CC4)cc3)o2)cc1`, the Potency was 1.13 µM (active) in assay [1], 11.3 µM (active) in assay [4] and 11.3 µM (active) in [6]. Moreover, the Potency entry in assay [2], in assay [3] and in assay [5] was “inactive” in each case.

For `COc1ccc(C2Nc3ccccc3C(=O)N2Cc2ccco2)cc1COc1cccc(NC(C)=O)c1` (centres undefined), the Potency in assay [1] was 11.3 µM (active); in assay [2], 12.7 µM (active); in [3], 11.3 µM (active); in [4], 11.3 µM (active); in assay [6] it was 4 µM (active). In assay [5], the Potency result is “inactive”.

For the molecule `O=c1cc(-c2ccccn2)oc2c(Nc3ccccc3)nccc12`, the Potency entry in [1] and in assay [2] was “inactive” throughout. Further, in assay [3], the Potency was 20 µM (active).

For the molecule `O=C(O)c1cccnc1SC1=NS(=O)(=O)c2ccccc21`, the Potency entry in assay [1], in assay [2], in [3] and in [5] was “inactive” each time. Moreover, in assay [4], the Potency is 31.8 µM (active).

Turning to `CC(C)(C)OC(=O)N1CCN(c2ccc(NCc3ccc(-c4ccccc4F)o3)cc2)CC1`, the figures for the Potency in assay [1] and in assay [2] were 1.27 µM (active) and 12.7 µM (active), respectively. In addition, the Potency entry in [3], in assay [4] and in assay [5] was “inactive” throughout.

On to `Cc1ccc(OCCn2c(CCNC(=O)c3ccccc3[N+](=O)[O-])nc3ccccc32)cc1`, for which the Potency entry in assay [1], in assay [2], in assay [3], in assay [4] and in assay [5] was “inactive” each time.

On to `NC(=O)C1CCN(c2nccc(-c3ccc4c(c3)OCCO4)n2)CC1`, for which the Potency in assay [1] is 5.65 µM (active); in [2], 7.98 µM (active); in assay [3] it was 14.1 µM (active); in assay [4], 14.2 µM (active); in [6], 0.798 µM (active). In addition, in assay [5], the Potency result was “inactive”.

Regarding `O=C(Nc1cc(Cc2ccccc2)ccn1)c1ccc(-c2cccc([N+](=O)[O-])c2)o1`, the Potency in assay [1] is 11.2 µM (active); in [2] it was 7.08 µM (active); in assay [3], 7.94 µM (active); in [4], 5.01 µM (active). The Potency entry in assay [5] was “inactive”.

With `Cc1ccc2nc3sc(C(=O)NCCN4CCOCC4)cc3cc2c1`, the Potency entry in [1], in assay [2], in assay [3], in assay [4], in assay [5] and in assay [6] was “inactive” throughout.

`Cc1c(NC(=O)c2cc3c(s2)CCCC3)cccc1-c1cn(C)c(=O)c(Nc2ccc(C3C(=O)N(C)CCN3C)cc2)n1` (centres undefined): the Potency result in [1], in [4], in assay [5], in assay [9] and in assay [10] was “inactive” throughout. In addition, the Potency in [2] is 10 µM (active); in [3] it was 2 µM (active) and 7.94 µM (active); in assay [7] it was 16.6 µM (active); in [8], 16.6 µM (active).

Regarding `COc1ccc(-n2ccnc(NCc3ccc(Cl)cc3)c2=O)cc1`, the Potency in [1] was 14.1 µM (active). Moreover, the Potency entry in [2], in assay [3] and in [4] was “inactive” throughout.

Consider `Cc1ccc(-c2ccc(C=O)cc2)c(C)c1`, for which the Potency in assay [1] was 4.7 µM (active); in assay [2] it was 15.8 µM (active); in [3] it was 0.355 µM (active); in assay [4], 12.6 µM (active).

Regarding `CN[C@@H]1[C@H](O[C@H]2[C@H](O[C@@H]3[C@@H](O)[C@H](O)[C@@H](N=C(N)N)[C@H](O)[C@H]3N=C(N)N)O[C@@H](C)[C@]2(O)C=O)O[C@@H](CO)[C@H](O)[C@H]1O`, the Potency entry in assay [1], in [2], in assay [3], in assay [11], in [4] and in [5] was “inactive” throughout. The Potency result in assay [6] and in assay [12] was “inactive” in each case.

Turning to `CC(C)C[C@H](NC(=O)CNC(=O)OCc1ccccc1)C(=O)N[C@@H](Cc1ccccc1)C(=O)CCl` (Cbz-Gly-Leu-Phe-CH2Cl), the Potency result in assay [1], in assay [2], in assay [3], in [5] and in assay [6] was “inactive” throughout. Moreover, the Potency in [4] was 8.96 µM (active).

As for `N#Cc1c(-c2ccc(C(=O)c3ccc(O)cc3)cc2)no[n+]1[O-]`, the Potency in assay [1] was 10 µM (active); in [2], 11.3 µM (active); in assay [3], 15.8 µM (active); in [4] it was 0.712 µM (active); in assay [6], 12.7 µM (active). Further, the Potency result in [5] was “inactive”.

As for `COc1ccccc1-c1cc(-c2ccccc2OC)c2onc(C)c2n1`, the Potency entry in assay [1], in assay [2] and in [4] was “inactive” throughout. Further, in [3], the Potency is 25.1 µM (active).

Regarding `CC(C)(C)OC(=O)N1CCN(c2ccc(NCc3cncc(-c4ccc(C#N)cc4)c3)cc2)CC1`, the values for the Potency in assay [1] and in [2] were 1.79 µM (active) and 0.634 µM (active), respectively. Moreover, the Potency entry in assay [3], in assay [4], in assay [5] and in assay [6] was “inactive” in each case.

For `Fc1c(-c2ccc3ncnc(NCc4cccs4)c3c2)ccc2c1OCO2`, the Potency entry in assay [1], in assay [2], in assay [3], in assay [4], in assay [5] and in assay [6] was “inactive” each time.

Take `Cc1cc(F)ccc1[C@H]1C[C@@H](N2CCN3C(=O)CC[C@H]3C2)CCN1C(=O)N(C)[C@H](C)c1cc(C(F)(F)F)cc(C(F)(F)F)c1`: the Potency result in assay [1], in assay [2], in [3], in assay [4], in [5] and in [6] was “inactive” in each case. Moreover, in assay [11], the Potency was 7.94 µM (active).

As for `CCOc1ccc(-c2nc(CSCC(=O)N3CCN(c4cccc(C(F)(F)F)c4)CC3)c(C)o2)cc1`, the Potency was 8.91 µM (active) in assay [1], 7.94 µM (active) in assay [2] and 2 µM (active) in assay [3].
